Data taken from the supplement of paper PMC10646978.
± gives the standard deviation.

What was measured:
Conditions in all cases: modulator concentration 10 µM
[1] = tested on: RAW-Dual (murine macrophage reporter line); experiment: NF-kB reporter (SEAP) activity fold change vs agonist alone; higher = enhanced NF-kB activity
Method in brief: (§1)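 RAW-Dual murine macrophage reporter cells were seeded at 50 000 per well in 384-well plates and pre-incubated 1 hour at 37 °C with compound pin-transferred to 10 μM final. After 1 hour, a PRR agonist was added and cells incubated overnight. Supernatant NF-κB (SEAP, QUANTI-Blue, 620 nm absorbance) and IRF (Lucia luciferase, QUANTI-Luc, luminescence) signals were divided by the mean agonist-only control on the same plate to give fold change. Two replicate plates were averaged, with errors by propagation.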

[2] = tested on: RAW-Dual (murine macrophage reporter line); experiment: IRF reporter (Lucia luciferase) activity fold change vs agonist alone; higher = enhanced IRF activity
Method in brief: as §1

[3] = tested on: RAW-Dual (murine macrophage reporter line); experiment: viability score (confluency relative to resting cells, overnight) (fraction); higher = more viable, active = viable (0.7 or more)
Method in brief: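 RAW-Dual macrophages in 384-well plates were exposed overnight to compound at 10 μM final. Confluency was imaged with IncuCyte, and two confluency masks were generated with IncuCyte software over all imaged wells. The viability score is confluency expressed relative to resting cells. Compounds were called viable if both masks exceeded 70% of resting cells.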

[4] = agonist: CpG ODN 1826 0.5 ug/mL

Structure (SMILES)	NF-kB reporter [1, 4]	NF-kB reporter ([1]; agonist: LPS 0.1 ug/mL)	NF-kB reporter ([1]; agonist: MPLA […])	IRF reporter ([2]; agonist: 3'3'-cGAMP 10 ug/mL)	IRF reporter ([2]; agonist: LPS 0.1 ug/mL)	IRF reporter ([2]; agonist: MPLA […])	viability score [3]
C[C@@H](O[C@H]1OCCN(Cc2nc(=O)[nH][nH]2)[C@H]1c1ccc(F)cc1)c1cc(C(F)(F)F)cc(C(F)(F)F)c1 [Prestw-1600]	0.345 ± 0.022	0.516 ± 0.058	0.333 ± 0.023	1.64 ± 0.067	1.23 ± 0.078	0.969 ± 0.13	0.264 (inactive)
COc1cc(C2Oc3cc(C4Oc5cc(O)cc(O)c5C(=O)C4O)ccc3OC2CO)ccc1O (centres undefined)	1.11 ± 0.083	1.07 ± 0.057	1.13 ± 0.029	0.988 ± 0.082	0.93 ± 0.17	1 ± 0.17	0.981 (active)
O=[N+]([O-])c1ccc2nc(Cl)sc2c1	1.71 ± 0.13	0.49 ± 0.039	0.338 ± 0.032	0.159 ± 0.02	0.223 ± 0.083	0.0921 ± 0.025	0.638 (inactive)
c1coc(CNc2nc(-c3ccncc3)cs2)c1	0.857 ± 0.073	0.863 ± 0.13	1.25 ± 0.11	0.492 ± 0.03	1.12 ± 0.08	1.14 ± 0.097	0.981 (active)
Cc1cc(OC2CCN(S(=O)(=O)CCc3ccccc3)C2)cc(=O)n1C (centres undefined)	1.13 ± 0.069	0.929 ± 0.088	1.15 ± 0.067	0.7 ± 0.054	0.785 ± 0.19	0.738 ± 0.29	0.975 (active)
CCN1C(=O)C(=C2SC(N3CCOCC3)=NC2=O)c2ccccc21	0.991 ± 0.08	1.07 ± 0.079	0.952 ± 0.064	0.949 ± 0.042	1.22 ± 0.13	0.978 ± 0.23	1.01 (active)
COc1ccc(CNC2CCCc3ccccc32)c(OC)c1 (centres undefined)	0.48 ± 0.13	0.812 ± 0.088	0.775 ± 0.12	0.615 ± 0.027	1.23 ± 0.13	1.61 ± 0.17	0.94 (active)
Cc1ccc(S(=O)(=O)c2ccc(O)c(O)c2)cc1	0.932 ± 0.074	1.02 ± 0.095	1.03 ± 0.086	0.599 ± 0.036	1.31 ± 0.096	1.08 ± 0.12	0.987 (active)
O=c1c(-c2ccccc2)coc2cc(O)ccc12	1.2 ± 0.089	1.09 ± 0.11	1.13 ± 0.049	0.886 ± 0.051	1 ± 0.11	0.973 ± 0.097	1 (active)
Cc1ccc(C(=O)C(C)CN2CCCCC2)cc1.Cl (centres undefined)	0.981 ± 0.13	1.05 ± 0.14	0.908 ± 0.052	0.895 ± 0.032	1.27 ± 0.41	1.43 ± 0.15	0.956 (active)
CNCCc1ccccn1.Cl.Cl	1.19 ± 0.36	0.956 ± 0.18	0.964 ± 0.08	0.946 ± 0.05	1.01 ± 0.31	1 ± 0.13	0.997 (active)
CCOC(=O)C(C)N(c1ccc(OC)cc1)S(C)(=O)=O (centres undefined)	0.99 ± 0.056	0.985 ± 0.071	0.905 ± 0.053	1.07 ± 0.053	1.22 ± 0.083	1.12 ± 0.27	0.977 (active)
O=C(OCCO)c1cc(Cl)c(C(=O)OCCO)cc1Cl	0.979 ± 0.062	1 ± 0.065	0.936 ± 0.079	0.987 ± 0.034	1.49 ± 0.1	1.23 ± 0.11	1 (active)
NS(=O)(=O)c1ccc(C(=O)O)cc1	0.892 ± 0.066	0.94 ± 0.096	1.06 ± 0.096	1.01 ± 0.054	1.01 ± 0.18	1 ± 0.31	0.994 (active)
COC(=O)Nc1nc2ccc(S(=O)c3ccccc3)cc2[nH]1 (centres undefined)	1.1 ± 0.065	1.04 ± 0.11	1.12 ± 0.059	0.279 ± 0.081	0.924 ± 0.11	0.536 ± 0.18	1.01 (active)
C=CCNC(N)=S	1.37 ± 0.2	1 ± 0.32	0.931 ± 0.077	0.898 ± 0.027	1.06 ± 0.4	0.986 ± 0.17	1.01 (active)
COc1ccc(-c2[nH]c(-c3cccc(OC)c3)nc2SCC(=O)NC2CCCC2)cc1	0.849 ± 0.074	1.13 ± 0.056	1.91 ± 0.15	0.438 ± 0.026	0.824 ± 0.044	1.85 ± 0.14	1 (active)
CCCCNc1ccc(C(=O)OCCN(C)C)cc1.Cl	0.906 ± 0.12	0.983 ± 0.31	0.987 ± 0.055	0.824 ± 0.039	1.15 ± 0.34	1.09 ± 0.086	1.01 (active)
COc1ccc(-c2[nH]c3ccccc3c2SCCNC(=O)c2ccccc2)cc1	1.12 ± 0.086	1.19 ± 0.072	1.29 ± 0.11	0.832 ± 0.035	1.42 ± 0.14	1.17 ± 0.12	0.966 (active)
Cc1cccc(CN2CCN(C(c3ccccc3)c3ccc(Cl)cc3)CC2)c1.Cl.Cl (centres undefined)	0.289 ± 0.013	0.913 ± 0.1	1.44 ± 0.082	1.35 ± 0.068	1.28 ± 0.27	1.27 ± 0.35	0.272 (inactive)
O=C(CCCN1C(=O)c2cccc3cccc(c23)C1=O)NCCO	1.04 ± 0.061	0.976 ± 0.078	0.963 ± 0.025	1 ± 0.072	1.12 ± 0.052	1.05 ± 0.1	0.995 (active)
O=C(O)CCCNC(=O)c1cccc([N+](=O)[O-])c1	1.06 ± 0.14	1.11 ± 0.082	0.983 ± 0.036	0.986 ± 0.14	1.11 ± 0.11	1.05 ± 0.19	1 (active)
O=C(NC1CCCCC1)c1cccc(C(F)(F)F)c1	0.851 ± 0.31	1.09 ± 0.14	1 ± 0.12	0.775 ± 0.033	1.15 ± 0.16	1.47 ± 0.3	0.997 (active)
NC(=O)NCC(N)C(=O)O (centres undefined)	0.988 ± 0.082	1.02 ± 0.09	0.969 ± 0.022	0.959 ± 0.053	0.963 ± 0.12	1.02 ± 0.1	0.994 (active)
O=S(=O)(c1cccc2ccccc12)n1nnc2ccccc21	1.01 ± 0.092	1.03 ± 0.068	1.05 ± 0.08	1.09 ± 0.29	1.04 ± 0.065	0.995 ± 0.067	1 (active)
COc1cc(C(=O)O)ccc1NC(=O)[C@@H]1N[C@@H](CC(C)(C)C)[C@](C#N)(c2ccc(Cl)cc2F)[C@H]1c1cccc(Cl)c1F	0.35 ± 0.03	0.513 ± 0.052	0.679 ± 0.058	0.608 ± 0.053	1.02 ± 0.21	0.952 ± 0.34	0.122 (inactive)
COc1ccc(-c2coc3cc(O)cc(O)c3c2=O)cc1	1.87 ± 0.54	1.27 ± 0.083	1.73 ± 0.13	0.919 ± 0.071	1.32 ± 0.18	1.37 ± 0.14	0.623 (inactive)
